# TDP1 block: inhibitors of human tyrosyl-DNA phosphodiesterase TDP1. Q9NUW8. recombinant TDP1, AlphaScreen DNA substrate cleavage. Potency, µM (doses to about 130 µM), without a hit: at the top dose activity change, negative = inhibition, most hits filed as inhibitors. hit rate 0.28% among 350,000; further: on the % scale 0 is the no-effect control and ±100 the full control effect; nearly all actives have a fitted effect of over 40% in size
#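 Here, a 5' biotin and 3' phosphotyrosine-FITC DNA oligonucleotide reports Tdp1 activity: intact substrate bridges AlphaScreen beads, while cleavage leaves a 3' phosphate and drops signal. All incubations at room temperature.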
# BAZ2B inh: blocks human BAZ2B; Q9UIF8; AlphaScreen BAZ2B-H3K14Ac peptide displacement; Potency, µM (doses to about 114 µM), inactives show at the highest dose activity change, negative = inhibition, actives largely listed as inhibitors; hit rate 4.4% among 360,000; further: on the % scale 0 is the no-effect control and ±100 the full control effect; nearly all actives have a fitted effect of over 60% in size
#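 Inhibition is scored as reduced AlphaScreen emission. The BAZ2B/b-H3(5-23)K14Ac complex (50 nM each) in PBS pH 7.4, 0.01% Tween-20 meets compound (up to 110 uM) for 30 min at RT before bead addition.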
# HP1b binding inh: HP1-beta chromodomain-methylated histone interaction inhibition; hit rate 0.56% among 390,000; P83916; AID 540317; AlphaScreen HP1-beta / biotin-H3K9me3 peptide binding; Potency, µM (titrated, usually from 114 µM), for inactives: at the highest dose activity change, negative = inhibition, usual class: inhibitors; further: nearly all actives have a fitted effect of over 70% in size
#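 AlphaScreen: HP1-beta (50 nM) preformed 30 min with biotin-H3(1-18)K9me3 peptide (50 nM) in PBS pH 7.4, 0.01% Tween-20. Compound added for 30 min at RT, then streptavidin donor/nickel chelate acceptor beads (10 ug/mL) for 30 min.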
# Sfp inh: blocks B. subtilis Sfp PPTase activity; Q9F4F7; Biochemical Sfp PPTase activity, qHTS; Potency, µM, inactives show largest response in the series, negative = inhibition, actives largely listed as inhibitors; hit rate 3.5% among 310,000; AID 1490;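 further: the enzyme is Sfp with the accession as filed and its product quenches rhodamine fluorescence; 0% = enzyme reaction without inhibitor and -100% = no enzyme wells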
#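 Fluorescence-quenching assay with 15 nM Sfp, 5 uM rhodamine-CoA and 12.5 uM BHQ-2-labelled ybbR peptide in pH 7.6 Hepes/MgCl2 buffer. Enzyme was pre-incubated with compound for 15 min at room temperature. Rate was taken from the 30-min fluorescence change (525/598 nm).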
# JMJD2A Tudor inh: blocks the human JMJD2A Tudor domain; AlphaScreen JMJD2A-Tudor / H3K4me3 peptide binding; Potency, µM (top dose mostly 114 µM), inactives show at the highest dose activity change, negative = inhibition, actives largely listed as inhibitors; hit rate 4.4% among 390,000; further: on the % scale 0 is the no-effect control and ±100 the full control effect; nearly all actives have a fitted effect of over 50% in size
# Target sequence (O75164 whole entry, looked up, the tested form may be a part): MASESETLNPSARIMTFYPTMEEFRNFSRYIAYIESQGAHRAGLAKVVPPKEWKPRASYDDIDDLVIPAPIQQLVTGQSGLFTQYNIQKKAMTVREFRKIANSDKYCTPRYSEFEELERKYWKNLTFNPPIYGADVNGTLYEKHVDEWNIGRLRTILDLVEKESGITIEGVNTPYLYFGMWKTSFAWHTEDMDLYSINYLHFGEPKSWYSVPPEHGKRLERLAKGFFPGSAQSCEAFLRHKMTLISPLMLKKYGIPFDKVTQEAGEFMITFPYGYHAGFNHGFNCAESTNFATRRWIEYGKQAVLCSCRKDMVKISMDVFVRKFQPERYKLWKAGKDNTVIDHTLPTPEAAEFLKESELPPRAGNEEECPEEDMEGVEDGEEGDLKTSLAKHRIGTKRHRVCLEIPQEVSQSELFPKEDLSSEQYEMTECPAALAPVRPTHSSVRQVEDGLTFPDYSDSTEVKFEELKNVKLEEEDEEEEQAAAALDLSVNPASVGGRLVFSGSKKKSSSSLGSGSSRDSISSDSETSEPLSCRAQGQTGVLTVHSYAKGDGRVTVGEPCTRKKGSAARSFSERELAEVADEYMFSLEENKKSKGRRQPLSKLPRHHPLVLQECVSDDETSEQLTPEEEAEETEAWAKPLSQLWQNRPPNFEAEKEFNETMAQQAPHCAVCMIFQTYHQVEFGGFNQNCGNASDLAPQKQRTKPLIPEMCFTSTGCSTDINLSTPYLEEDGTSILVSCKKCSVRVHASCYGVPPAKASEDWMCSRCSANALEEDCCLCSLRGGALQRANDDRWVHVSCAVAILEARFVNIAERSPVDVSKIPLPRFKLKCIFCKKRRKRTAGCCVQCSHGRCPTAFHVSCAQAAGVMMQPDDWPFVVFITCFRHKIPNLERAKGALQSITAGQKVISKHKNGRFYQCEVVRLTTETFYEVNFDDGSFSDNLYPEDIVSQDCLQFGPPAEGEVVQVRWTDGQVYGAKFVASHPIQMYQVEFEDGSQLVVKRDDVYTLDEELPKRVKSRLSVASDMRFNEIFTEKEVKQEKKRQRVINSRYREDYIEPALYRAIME
# G9a block: inhibitors of human histone lysine methyltransferase G9a | G9a H3K9 monomethylation, AlphaScreen, 2 h | Potency, µM (doses to about 102 µM), without a hit: at the highest dose activity, negative = inhibition, most hits filed as inhibitors | hit rate 8.8% among 350,000; further: on the % scale 0 is the no-effect control and ±100 the full control effect; nearly all actives have a fitted effect of over 75% in size
#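 AlphaScreen detection with an anti-monomethyl H3K9 antibody quantified product after a 2 h room-temperature reaction containing 500 nM biotinylated H3K9 peptide, 20 µM SAM and 20 nM enzyme, which had been preincubated 15 min with compound.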
# Numbers without * were called inactive; ? = inconclusive; . = no result given; ! = not confirmed by another sample; [ ] = remark or other dose. A selection: hits, their analogues and other compounds. The true share with any hit is near 12%. The call rests on the fitted dose curve; in most records, active means well fitted curve in the direction sought with a large enough effect; inconclusive means small, poorly fitted or top-dose-only effect, or another doubt; inactive means no such curve, though single readings can be large; an effect the other way counts as inactive or inconclusive. Potency means the concentration at half of the fitted maximal effect.
SMILES,TDP1 block,BAZ2B inh,HP1b binding inh,Sfp inh,JMJD2A Tudor inh,G9a block
O=C(Nc1ccc(F)cc1)C(c1ccccc1)N1CCN(CC(=O)N2CCOCC2)CC1 (stereo not given),-2%,6%,25%,.,-6%,10µM*
Cc1cc(S(=O)(=O)NCC(C)C)ccc1OCC(=O)NCc1ccccn1,3%,?,17%,-30%,22µM*,?
O=C(OCC(=O)c1c[nH]c2ccccc12)c1ccc([N+](=O)[O-])s1,-5%,?,?,2%,?,45µM*
O=C1c2ccccc2C(Nc2ccc3c(c2)OCCO3)N1c1ccc(Cl)cn1 (stereo not given),8%,40µM*,?,-3%,?,45µM*
NC(=S)N/N=C\c1ccccc1OCc1ccccc1,7%,?,-16%,-3%,-28%,-19%[59 µM]
CCCCOc1ccc(C(=O)NCCc2csc(-c3ccc(OC)cc3)n2)cc1,5%,5%,9%[57 µM],.,-18%,7%[59 µM]
Nc1ncnc2c1[nH]c(=O)n2C1CC(O)C(CO)O1 (stereo not given),10%[56.1 µM],.,.,7%,.,.
Cc1ncoc1C(=O)N1CCCC(C(=O)c2ccc(C(F)(F)F)cc2)C1 (stereo not given),-8%,-22%,-31%,19%,-24%,25µM*
O=C(Cc1ccc(F)cc1)NC1CC(=O)N(c2ccc3c(c2)OCCO3)C1 (stereo not given),3%,0%,1%,.,-9%,8%[59 µM]
CCOC(=O)C1=C(C)N=c2s/c(=C\c3ccc(C(=O)O)cc3)c(=O)n2C1c1ccc(OC)cc1OC (stereo not given),.,.,6%,.,-35%,.
COC(=O)CSc1[nH]c2ccc(F)cc2c1[N+](=O)[O-],5%,0%,69%,?,7%,?
CC(=O)c1c2c3c(c(Br)ccc3n(C)c1=O)C(=O)c1ccccc1-2,7%,?,-21%[57 µM],-11%,-36%,.
COC(=O)CSc1nc2cc(OC)ccc2n1C,5%,-26%,24%,-6%,-9%,71µM*
Cc1ccc(C(=O)CC2(O)C(=O)N(CCc3ccccc3)c3ccc(Br)cc32)o1 (stereo not given),11%,-14%,-1%,7.9µM*,-35%,?
Oc1c(C(Nc2cccc(C(F)(F)F)c2)c2cccnc2)ccc2cccnc12 (stereo not given),11%,20µM*,?,?,56µM*,8.9µM*
C/C=C/C=C/C(=O)N1CC2(CC(c3cccc(NC(=O)/C=C/C)c3)=NO2)C[C@@H]1C(N)=O (stereo not given in full),-2%,-2%,14%,28µM*,-30%,?
C1CCC(NC(=NC2C3CC4CC(C3)CC2C4)N2CCOCC2)CC1 (stereo not given),6%,.,.,15%,.,25%[59 µM]
CCc1nn(CC(=O)NC(C)CCc2ccccc2)c(=O)c2cc3cc(F)ccc3n12 (stereo not given),1%,?,-1%,2%,-12%,50µM*!
CCC1CCCCN1CCCNC(=O)c1ccc2c(c1)N(Cc1cccc(Cl)c1)C(=O)c1ccccc1S2(=O)=O (stereo not given),7%,-23%,-21%,.,-30%,?
Cc1ccc(C(=O)Nc2cccc(C(F)(F)F)c2)cc1NC(=O)c1c[nH]c2cc(C(F)(F)F)ccc2c1=O,1%,.,47%,.,-9%,.
Cc1ccc(Nc2c(-c3ccccn3)nc3cc(C)ccn23)cc1,11%,16µM*,?,1%,40µM*,?
COc1cccc(N(C(=O)c2ccco2)C(C(=O)NC2CCCC2)c2ccc(N(C)C)cc2)c1 (stereo not given),-5%,?,?,3%,?,?
COc1ccc(NC(=O)CN(C)S(=O)(=O)c2cccc3cccnc23)cc1,3%,6%,58%,2%,-6%,14%
CC1=CCC(C(=O)O)C(C(=O)NC2CCCCC2)C1 (stereo not given),32µM*,50µM*,?,9%,56µM*,32µM*
COC(=O)c1cccnc1SCc1ccccc1,0%,106%,135%,-1%,123%,23%[59 µM]
SMILES,TDP1 block,BAZ2B inh,HP1b binding inh,Sfp inh,JMJD2A Tudor inh,G9a block
O=C(N/N=C(\Cc1ncc[nH]1)c1ccccc1)c1ccccc1,0%,-1%,.,19%,.,5%[59 µM]
C/C(=N\NC(=O)c1ccccc1NC(=O)c1ccc(Cl)cc1)c1ccncc1,2%,-6%,32%,17%,-8%,2%
CC(=O)Nc1ccc(S(=O)(=O)NCC2CCC(C(=O)NCCc3ccc(C)cc3)CC2)cc1 (stereo not given),3%,14%,32%,.,-15%,0%[59 µM]
Cc1cc2cc(CN(CCCN3CCOCC3)C(=O)NC3CCCCC3)c(=O)[nH]c2cc1C,-3%,7%,10%,45µM*,-21%,14µM*
Cc1[nH]c2ccccc2c1C(=O)CSc1n[nH]c(N)n1,5%,.,23%,16%,-8%,6%
CC1=C(C(=O)Nc2ccc(C)cc2C)C(c2ccccc2C)n2ncnc2N1 (stereo not given),-2%,-3%,7%[57 µM],.,-18%,9%[59 µM]
Cc1ccc(S(=O)(=O)/N=C2/C=C(Sc3ncn[nH]3)C(=O)c3ccccc32)cc1,11%,45µM*,8.9µM*,3.2µM*,2.8µM*,0.56µM*
CC(C)NC(=O)CN1CCC(c2ccccc2)C(O)C1 (stereo not given),3%,-4%,45%,18%,-4%,0%
CCc1cc2c(cc3c(=O)n(CC(=O)NCCCN4CCCCCC4)nc(CC)n32)s1,4%,-18%,52%,0%,-1%,50µM*
CCC12CCCN3CCc4c(n(c5ccccc45)C(O)(C(=O)OC)C1)C32 (stereo not given),4%,-26%,-3%,-17%,-30%,50µM*
S=C(NCc1ccncc1)Nc1ccc(Cl)cc1Cl,0%,-37%,61%,6%,-1%,-28%
CCOC(=O)CNC(c1ccccc1)c1cc(Br)ccc1NC(=O)OCC (stereo not given),5%,1%,74%,7%,56%,112%[59 µM]
Cn1c(C(=O)N2CCN(c3ncccn3)CC2)cc2c(=O)n(C)c3ccccc3c21,2%,-3%,41%,40µM*,-2%,45µM*
CNC(=O)c1c(NC(=O)CCS(=O)(=O)c2ccc(C)cc2)sc2c1CCN(C(=O)OC)C2,5%[0.505 µM],-4%,15%,.,-9%,50µM*
O=C(NCCC1CCCCN1S(=O)(=O)c1cccs1)C(=O)NCc1ccccc1 (stereo not given),.,-2%,29%,.,6%,-15%
O=C(COC(=O)/C=C/c1ccc(Cl)cc1Cl)NCc1ccco1,-3%,-24%,-1%,15%,-23%,-3%
CC(C)N1CCc2c(sc(NC(=S)NC(=O)c3ccccc3)c2C#N)C1,0%,?,-19%[57 µM],40µM*,?,10µM*
O=C(c1ccc(Br)o1)N1CCN(c2ccccn2)CC1,0%,3%,10%,25µM*,-7%,-50%[12.7 µM]

# Screening results as filed in PubChem.
